According to the supplement of paper PMC4723716:
± gives the uncertainty stated by the source. The full ranking holds about 9,900 compounds; the median of “viability index relative to DMSO control” is about 1, and the lowest 2% start at about 0.85. This excerpt belongs to a sample that is enriched for the lowest values.

Test system: Plasmodium falciparum NF54 stage V gametocytes
Assay: viability index relative to DMSO control (fraction); higher = less gametocyte killing
Settings: 2.5 µM, incubation time: 72 h
Method in brief: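 P. falciparum NF54 stage V gametocytes in serum-free screening medium (0.75% gametocytemia, 1.25% hematocrit, 10 µl) were incubated with compound at 2.5 µM in 1,536-well plates for 72 hr at 37°C under low oxygen. Then 3 µl of 2.5 µM MitoTracker Red CMXRos plus 0.13% saponin was added for one to two hours. One field per well was imaged, 20–70 µm2 red particles were counted, and the viability index was the count divided by the plate mean of DMSO wells.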

[1] = library set: Broad Institute DOS
[2] = library set: Broad Institute Blood Stage

Compound | viability index [1] | viability index [2]
Cc1noc(C)c1NC(=O)N(C)C[C@H]1Oc2ccc(NC(=O)Cc3cn(C)c4ccccc34)cc2CC(=O)N([C@H](C)CO)C[C@@H]1C | 1.04 ± 0.045 | –
COc1ccc2c3c([C@@H](CO)N(C[C@]33CN(C3)C(=O)c3cccc(F)c3)C(=O)c3cccc(F)c3)n(C)c2c1 | 0.848 ± 0.02 | –
COc1ccc2c3c([C@H](CO)N(CC4CCOCC4)C[C@]33CN(Cc4nccs4)C3)n(C)c2c1 | 1.08 ± 0.019 | –
CC(C)C#Cc1ccc([C@H]2[C@@H](CO)N3C(=O)CN(C(=O)Cc4ccccc4)C[C@@H]23)cc1 | 1.07 ± 0.021 | –
COCC(=O)N1C[C@@H](C)[C@H](OC)CN(C)C(=O)c2ccc(NC(=O)Nc3cccc(F)c3)cc2OC[C@@H]1C | 1.032 ± 0.0043 | –
CN(C)CC(=O)N1[C@H](C#N)[C@@H](c2ccc(C#CC3CCCCC3)cc2)[C@H]1CO | 1.05 ± 0.039 | –
COc1ccc2c3c([C@@H](CO)N(C[C@]33CN(C3)C(=O)c3ccccc3F)C(=O)Nc3ccccc3F)n(C)c2c1 | 0.97 ± 0.053 | –
C[C@H]1CN([C@@H](C)CO)S(=O)(=O)c2ccc(C#Cc3cccc(F)c3)cc2O[C@@H]1CN(C)S(=O)(=O)c1cn(C)cn1 | 0.985 ± 0.049 | –
C[C@@H]1CC(=O)NCC/C=C\C[C@H](c2ccc3c(c2)OCO3)NC1=O | 1.059 ± 0.0056 | –
O=C(Cc1ccncc1)N1CC[C@@H]2[C@H](CO)Nc3ccc(Br)cc3[C@@H]21 | 1.077 ± 0.0015 | –
COc1ccccc1NC(=O)Nc1ccc2c(c1)OC[C@@H](C)N(Cc1ccccc1Cl)C[C@@H](C)[C@H](OC)CN(C)C2=O | – | 0.821 ± 0.053
C/C=C/c1ccc([C@@H]2[C@@H](CO)N3C(=O)CN(S(=O)(=O)c4ccccc4)C[C@@H]23)cc1 | 0.777 ± 0.16 | –
C[C@H]1CCCCO[C@H](CN(C)S(=O)(=O)c2ccc(F)cc2)[C@@H](C)CN([C@@H](C)CO)C(=O)c2cc(N(C)C)ccc2O1 | 1.09 ± 0.17 | –
Cc1noc(C)c1S(=O)(=O)N(C)C[C@@H]1Oc2c(NC(=O)c3ccc(-c4nccs4)cc3)cccc2C(=O)N([C@@H](C)CO)C[C@H]1C | 0.828 ± 0.018 | –
C[C@@H]1CN([C@@H](C)CO)C(=O)CCCn2nncc2CO[C@H]1CN(C)S(=O)(=O)c1cn(C)cn1 | 1.07 ± 0.065 | –
Cc1cccc(-c2ccc([C@H]3[C@@H](CO)N4CCCCN(S(=O)(=O)c5ccccc5F)C[C@@H]34)cc2)c1 | 1 ± 0.044 | –
COc1ccc2c3c([nH]c2c1)[C@@H](CO)N(C[C@]31CCN(C)CC1)S(=O)(=O)c1ccccc1 | 1.04 ± 0.032 | –
COCc1cn([C@@H]2C[C@@H]3O[C@H](CO)CC[C@@H]3O[C@@H]2CCc2ccc(-c3ccc(OC)cc3)cc2)nn1 | – | 0.791 ± 0.041
OC[C@@H]1[C@H](c2ccc(-c3cccnc3)cc2)[C@@H]2CN(Cc3ccccn3)CCCCN12 | 1.04 ± 0.06 | –
O=C(Nc1cccc(F)c1)N1CCCCN2[C@@H](CO)[C@H](c3ccc(C#Cc4cccnc4)cc3)[C@@H]2C1 | 1.05 ± 0.075 | –
COc1ccccc1C#Cc1ccc([C@@H]2[C@@H](C#N)N(C(=O)C3CCC3)[C@@H]2CO)cc1 | 1.15 ± 0.082 | –
CN1C(=O)c2cc(NC(=O)c3cccc(F)c3)ccc2OC[C@@H]2O[C@H](CC(=O)NCc3ccccc3Cl)CC[C@H]21 | 1.13 ± 0.036 | –
CN1C(=O)c2cc(NC(=O)c3ccc(F)c(F)c3)ccc2OC[C@@H]2O[C@H](CC(=O)N3CCCCC3)CC[C@H]21 | 0.986 ± 0.14 | –

Compound | viability index [1] | viability index [2]
COc1cccc(C#Cc2ccc([C@@H]3[C@@H](CO)N4C(=O)CN(C(=O)Cc5cccnc5)C[C@H]34)cc2)c1 | 1.01 ± 0.084 | –
CC(C)(C)[S@@](=O)N1Cc2cc(C(=O)NCc3ccccc3F)nc(-c3cccc(-c4cncnc4)c3)c2[C@H]1CCO | 0.801 ± 0.1 | –
COc1cccc(C#Cc2ccc([C@H]3[C@@H](CO)N(C(=O)C4CCCC4)[C@H]3C#N)cc2)c1 | – | 0.882 ± 0.054
COc1ccc2c3c([nH]c2c1)[C@@H](CO)N(Cc1cc(OC)cc(OC)c1)C[C@]31CN(C1)C(=O)Nc1c(C)noc1C | 0.974 ± 0.12 | –
COc1cccc(S(=O)(=O)N2CCCCN3[C@H](CO)[C@H](c4ccc(C#CCC(C)C)cc4)[C@@H]3C2)c1 | 1 ± 0.078 | –
CCCC(=O)N1C[C@@]2(C1)CN([C@H](CO)c1[nH]c3cc(OC)ccc3c21)S(=O)(=O)c1ccc(C)cc1 | 0.946 ± 0.074 | –
COc1ccccc1C#Cc1ccc([C@H]2[C@@H](CO)N(C(=O)C3CC3)[C@H]2C#N)cc1 | – | 0.849 ± 0.047
COc1cccc(S(=O)(=O)N[C@H]2CC[C@@H](CC(=O)NC3Cc4ccccc4C3)O[C@@H]2CO)c1 | 0.999 ± 0.044 | –
O=C(C[C@H]1CC[C@H]2[C@@H](COC[C@H](O)CN2Cc2nccs2)O1)N1CCC(Cc2ccccc2)CC1 | 1.03 ± 0.078 | –
COc1ccc2c3c([C@@H](CO)N(CC4CC4)C[C@]33CN(C3)C(=O)c3ccc4OCOc4c3)n(C)c2c1 | 1.02 ± 0.016 | –
C[C@H]1CN([C@@H](C)CO)C(=O)c2cc(-c3cccc(C#N)c3)cnc2O[C@@H]1CN(C)C(=O)C1CCOCC1 | 1.04 ± 0.025 | –
O=C(C1CCCCC1)N1[C@H](CO)[C@@H](c2ccccc2)C12CN(Cc1cccc(Cl)c1)C2 | – | 0.748 ± 0.048
CCCN(C)C[C@H]1OCc2ccccc2-c2ccccc2C(=O)N([C@@H](C)CO)C[C@H]1C | 0.89 ± 0.011 | –
COc1ccc2c3c([C@H](CO)N(C[C@]33CCN(CC3)C(=O)c3ccccc3)C(=O)c3ccccc3)n(C)c2c1 | 0.979 ± 0.13 | –
COc1ccc2c3c([nH]c2c1)[C@@H](CO)N(C[C@]31CCN(CC2CCCCC2)CC1)C(=O)CN(C)C | – | 0.807 ± 0.026
CCCC(=O)N1CC[C@@]2(CC1)CN([C@@H](CO)c1[nH]c3cc(OC)ccc3c21)S(=O)(=O)c1ccc(C)cc1 | – | 0.655 ± 0.046
Cc1cccc(-c2ccc([C@@H]3[C@@H]4CN(Cc5cccc(F)c5)C[C@H]3N4)cc2)c1 | 0.816 ± 0.064 | –
C[C@H]1CN([C@@H](C)CO)C(=O)c2c(c3ccccc3n2C)-c2ccccc2CO[C@@H]1CN(C)C(=O)Nc1ccccc1C(F)(F)F | 1.009 ± 0.0034 | –
COc1ccc(S(=O)(=O)N(C)C[C@@H]2OCc3ccccc3-c3c(n(C)c4ccccc34)C(=O)N([C@@H](C)CO)C[C@@H]2C)cc1 | – | 0.936 ± 0.044
C[C@H]1CN([C@@H](C)CO)C(=O)CCCn2nncc2CO[C@H]1CN(C)C(=O)c1ccc2ccn(C)c2c1 | 1.015 ± 0.0067 | –
O=C(c1ccc(F)cc1)N1CC(=O)N2[C@H](C1)[C@@H](c1ccc(-c3cccnc3)cc1)[C@@H]2CO | – | 0.733 ± 0.11
Cc1noc(C)c1S(=O)(=O)N(C)C[C@@H]1OCCCC[C@H](C)Oc2ccc(NC(=O)CCC(F)(F)F)cc2C(=O)N([C@@H](C)CO)C[C@H]1C | 1.03 ± 0.09 | –
C[C@H]1CN([C@@H](C)CO)C(=O)c2c(c3ccccc3n2C)-c2ccccc2CO[C@H]1CN(C)S(=O)(=O)c1ccc(F)cc1 | – | 0.929 ± 0.041

Compound | viability index [1] | viability index [2]
COc1ccc2c3c([C@@H](CO)N(Cc4nccs4)C[C@]33CCN(CC3)C(=O)CN(C)C)n(C)c2c1 | 0.905 ± 0.039 | –
N#C[C@@H]1[C@@H](c2ccccc2C2=CCCCC2)[C@H](CO)N1S(=O)(=O)c1ccccc1 | 1.05 ± 0.1 | –
COc1ccc2c3c([C@H](CO)N(Cc4ccccc4Cl)C[C@]33CCN(CC3)C(=O)CC3CC3)n(C)c2c1 | 0.922 ± 0.014 | –
COc1cccc(C#Cc2ccc([C@H]3[C@H](CO)N4C(=O)CN(C(=O)Cc5cccnc5)C[C@@H]34)cc2)c1 | 0.945 ± 0.048 | –
C[C@H](CO)N1C[C@H](C)[C@H](CN(C)C(=O)Nc2ccc(C(F)(F)F)cc2)Oc2c(NC(=O)c3ccc(-c4nccs4)cc3)cccc2C1=O | 1.04 ± 0.021 | –
C[C@@H](NC(=O)[C@@H]1[C@@H](CO)[C@@H]2Cn3c(ccc(-c4ccccc4)c3=O)[C@@H]2N1C)c1ccccc1 | 1.05 ± 0.015 | –
C[C@@H]1CN([C@H](C)CO)C(=O)CCCn2nncc2CO[C@@H]1CN(C)S(=O)(=O)c1ccc2c(c1)OCCCO2 | 1.025 ± 0.0016 | –
C[C@@H]1CN([C@@H](C)CO)C(=O)c2cc(NC(=O)Nc3cccc4ccccc34)ccc2O[C@@H](C)CCCCO[C@@H]1CN(C)S(=O)(=O)c1cn(C)cn1 | 0.949 ± 0.081 | –
COc1ccccc1C#Cc1ccc([C@H]2[C@@H](C#N)N(C(=O)C3CCCCC3)[C@H]2CO)cc1 | – | 0.345 ± 0.087
CCCC#Cc1ccc2c(c1)[C@@H]1[C@@H](CCN1S(=O)(=O)c1cccc(F)c1)[C@@H](CO)N2C | 1.12 ± 0.051 | –
O=C(c1ccc2c(c1)OCO2)N1C[C@@H]2N[C@H](C1)[C@@H]2c1ccc(/C=C/c2ccccc2)cc1 | 0.731 ± 0.086 | –
CC(C)(C)[S@](=O)N1Cc2cc(C(=O)N3CCOCC3)nc(-c3cccc(-c4ccccc4F)c3)c2[C@@H]1CCO | 1.07 ± 0.044 | –
COC(=O)C[C@@H]1CC[C@H]2[C@@H](COc3ccc(NS(=O)(=O)c4ccc(C)cc4)cc3C(=O)N2C)O1 | 1.07 ± 0.083 | –
COc1ccc(S(=O)(=O)Nc2ccc3c(c2)CC(=O)N([C@H](C)CO)C[C@H](C)[C@@H](CN(C)Cc2ccc(C(=O)Nc4ccccc4N)cc2)O3)cc1 | 1 ± 0.027 | –
C[C@H](CO)N1C[C@H](C)[C@H](CN(C)S(=O)(=O)c2ccc(F)cc2)OCc2ccccc2-c2c(n(C)c3ccccc23)C1=O | – | 0.942 ± 0.045
C[C@H](CO)N1C[C@H](C)[C@H](CN(C)C(=O)c2cc(Cl)cc(Cl)c2)OCc2ccccc2-c2ccccc2C1=O | 1.04 ± 0.066 | –
CO[C@H]1CN(C)C(=O)c2cc(NC(=O)C3CCCCC3)ccc2OC[C@H](C)N(Cc2cccnc2)C[C@H]1C | 1.037 ± 0.0049 | –
N#Cc1ccc(-c2ccc([C@H]3[C@@H](CO)N4C(=O)CNC[C@@H]34)cc2)cc1 | 0.965 ± 0.1 | –
Cc1noc(C)c1NC(=O)N(C)C[C@H]1Oc2ccc(NC(=O)Cc3cn(C)c4ccccc34)cc2CC(=O)N([C@@H](C)CO)C[C@H]1C | 0.941 ± 0.2 | –
CCC(=O)N1CC(=O)N2[C@H](CO)[C@H](c3ccc(C#CCC(C)C)cc3)[C@H]2C1 | 0.956 ± 0.046 | –
COc1ccc(NC(=O)N(C)C[C@H]2Oc3c(NC(=O)CCCCCC(=O)Nc4ccccc4N)cccc3C(=O)N([C@H](C)CO)C[C@H]2C)cc1 | 0.62 ± 0.082 | –
